# Test results as given in PubChem BioAssay.
# Calls of active or inactive are those of the source. Unless noted, no rule for the calls is given here.
# Assays:
# [1] = compounds binding Alexa647 anti-His antibody – biochemical, small-molecule microarray, 635 nm fluorescence, artefact control for SMM control protein annotation, primary screen (AID 1128); details: higher = more signal;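 also: score merges feature fluorescence with signal-to-noise for each printed compound spot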
# [2] = system: Human papillomavirus type 1a E7 protein (residues 1-88); assay: HPV1a E7 small-molecule binders, primary screen, biochemical, small-molecule microarray, residues 1-88, 635 nm (AID 1129); details: small-molecule microarray binding, fluorescence 635 nm; higher = more signal
# [3] = molecular target: Focal adhesion kinase 1 (Homo sapiens) (UniProt Q05397); assay: PTK2 protein binding on printed compound slides – biochemical, small-molecule microarray, 635/667 nm fluorescence, BSA, DTT, primary screen (AID 1130); details: 635 nm fluorescence, higher = more signal;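 also: composite of spot emission at 667 nm and signal to noise over triplicate slides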
# Focal adhesion kinase 1 (Homo sapiens), sequence (Q05397 whole entry, looked up): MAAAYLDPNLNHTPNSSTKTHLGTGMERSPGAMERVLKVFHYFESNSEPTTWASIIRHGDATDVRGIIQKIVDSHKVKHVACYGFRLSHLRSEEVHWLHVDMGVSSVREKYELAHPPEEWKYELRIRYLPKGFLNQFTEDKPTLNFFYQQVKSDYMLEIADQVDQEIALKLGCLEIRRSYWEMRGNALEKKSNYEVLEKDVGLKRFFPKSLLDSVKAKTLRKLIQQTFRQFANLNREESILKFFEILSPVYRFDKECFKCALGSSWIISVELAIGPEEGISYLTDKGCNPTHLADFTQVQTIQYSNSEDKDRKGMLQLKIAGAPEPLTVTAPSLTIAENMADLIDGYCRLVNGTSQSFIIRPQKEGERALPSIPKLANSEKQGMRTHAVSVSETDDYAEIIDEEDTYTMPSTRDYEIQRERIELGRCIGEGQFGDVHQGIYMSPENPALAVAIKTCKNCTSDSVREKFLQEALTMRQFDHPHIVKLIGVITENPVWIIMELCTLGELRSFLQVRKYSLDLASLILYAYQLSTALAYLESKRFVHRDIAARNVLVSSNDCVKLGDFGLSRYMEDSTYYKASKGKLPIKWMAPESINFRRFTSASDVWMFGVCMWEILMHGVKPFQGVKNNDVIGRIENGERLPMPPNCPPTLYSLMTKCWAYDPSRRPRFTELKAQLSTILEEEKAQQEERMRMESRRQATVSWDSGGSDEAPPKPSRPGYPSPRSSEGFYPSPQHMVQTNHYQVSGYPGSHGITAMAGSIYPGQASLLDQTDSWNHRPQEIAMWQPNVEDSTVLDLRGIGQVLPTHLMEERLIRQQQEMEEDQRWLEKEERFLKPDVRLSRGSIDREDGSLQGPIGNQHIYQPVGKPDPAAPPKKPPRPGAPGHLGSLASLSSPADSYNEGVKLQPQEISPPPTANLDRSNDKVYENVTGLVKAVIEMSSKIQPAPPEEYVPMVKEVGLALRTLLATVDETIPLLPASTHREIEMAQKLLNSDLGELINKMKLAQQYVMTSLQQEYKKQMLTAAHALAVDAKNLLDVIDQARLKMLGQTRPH
# [4] = system: Fibrinogen (Alexa647-labelled); assay: Alexa647-fibrinogen binding to printed small molecules – biochemical, small-molecule microarray, 635/667 nm fluorescence, artefact control for SMM control-protein annotation, profiling panel (AID 1131); details: fibrinogen-A647 binding fluorescence, higher = more signal;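 also: z-score merges 667 nm fluorescence with per-spot signal-to-noise over triplicate slides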
# [5] = molecular target: Follistatin (Homo sapiens) (UniProt P19883); assay: FST protein binding to printed compounds – biochemical, small-molecule microarray, 635/667 nm fluorescence, primary screen (AID 1132); details: 635 nm fluorescence, higher = more signal
# Follistatin (Homo sapiens), sequence (P19883 whole entry, looked up): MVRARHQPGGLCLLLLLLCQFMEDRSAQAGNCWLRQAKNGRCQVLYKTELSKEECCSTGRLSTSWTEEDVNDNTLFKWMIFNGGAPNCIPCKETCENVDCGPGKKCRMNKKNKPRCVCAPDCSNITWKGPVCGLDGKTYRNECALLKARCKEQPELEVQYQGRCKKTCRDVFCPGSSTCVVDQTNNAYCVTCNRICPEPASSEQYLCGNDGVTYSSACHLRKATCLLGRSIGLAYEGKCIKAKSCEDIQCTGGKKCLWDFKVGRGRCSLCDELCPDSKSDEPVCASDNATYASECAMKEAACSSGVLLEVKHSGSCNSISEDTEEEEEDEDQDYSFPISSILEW
# [6] = molecular target: Fibroblast growth factor 2 (Homo sapiens) (UniProt P09038); assay: basic fibroblast growth factor binding to printed compounds – biochemical, small-molecule microarray, 635/667 nm fluorescence, primary screen (AID 1133); details: FGF2, fluorescence 635/667, higher = more signal
# Fibroblast growth factor 2 (Homo sapiens), sequence (P09038 whole entry, looked up): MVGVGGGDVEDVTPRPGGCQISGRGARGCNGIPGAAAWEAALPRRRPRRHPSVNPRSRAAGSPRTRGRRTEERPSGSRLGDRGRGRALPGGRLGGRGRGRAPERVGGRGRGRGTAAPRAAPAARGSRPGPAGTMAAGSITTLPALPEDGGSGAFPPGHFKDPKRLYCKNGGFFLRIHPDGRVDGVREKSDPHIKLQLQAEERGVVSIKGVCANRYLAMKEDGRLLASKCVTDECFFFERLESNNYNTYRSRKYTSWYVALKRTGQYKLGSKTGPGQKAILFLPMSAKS
# [7] = JC-1 mitochondrial potential readout, lung cancer cells – cell-based, A549, JC-1 fluorescence, basal, 24 h, 100 nL, profiling panel (AID 1138); details: higher = more signal;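 also: A549 lung adenocarcinoma cells under basal conditions with no added stimulus; test concentration not given here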
# Lefty1 = Lefty1 protein binding to printed compounds – biochemical, small-molecule microarray, 635/667 nm fluorescence, primary screen (AID 1139); details: fluorescence 635/667, higher = more signal
# [8] = system: wheat germ agglutinin (Triticum aestivum), Alexa647-labelled; assay: Alexa647-WGA lectin binding to printed small molecules – biochemical, small-molecule microarray, 635/667 nm fluorescence, artefact control for SMM control-protein annotation, profiling panel (AID 1140); details: WGA-A647 binding, 635 nm fluorescence, higher = more signal;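 also: score merges 667 nm feature emission with signal to noise over triplicate slides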
# [9] = molecular target: Luciferin 4-monooxygenase (Photinus pyralis) (UniProt P08659); assay: inhibition of purified Photinus pyralis luciferase – biochemical, luminescence, purified enzyme, 2006 set, primary screen (AID 1141); details: purified firefly luciferase, SteadyGlo luminescence, 30 min; higher = more signal, called active from +8 up or from −8 down;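 also: cell-free assay with purified firefly luciferase at 100 ng per well in PBS; test concentration not given here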
# Luciferin 4-monooxygenase (Photinus pyralis), sequence (P08659 whole entry, looked up): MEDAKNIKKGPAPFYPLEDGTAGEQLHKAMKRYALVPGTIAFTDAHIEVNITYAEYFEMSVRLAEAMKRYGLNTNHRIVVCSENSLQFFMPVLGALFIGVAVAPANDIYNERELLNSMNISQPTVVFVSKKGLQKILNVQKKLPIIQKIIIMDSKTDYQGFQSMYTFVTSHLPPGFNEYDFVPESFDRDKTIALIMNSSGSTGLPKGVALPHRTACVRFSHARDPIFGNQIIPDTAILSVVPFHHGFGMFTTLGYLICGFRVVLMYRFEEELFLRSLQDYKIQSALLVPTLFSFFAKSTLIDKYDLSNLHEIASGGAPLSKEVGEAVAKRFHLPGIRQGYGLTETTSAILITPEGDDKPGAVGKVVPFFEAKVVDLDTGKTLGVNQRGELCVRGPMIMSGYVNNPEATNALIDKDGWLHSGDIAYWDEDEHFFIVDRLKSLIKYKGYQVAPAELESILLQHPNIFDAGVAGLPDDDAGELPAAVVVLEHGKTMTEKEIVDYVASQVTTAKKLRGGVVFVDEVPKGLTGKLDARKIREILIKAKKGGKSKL
# [10] = system: Wnt5a (protein binding on small-molecule microarray); assay: small molecules binding Wnt5a protein – biophysical, small-molecule microarray, 635/667 nm fluorescence, primary screen (AID 1142); details: 635 nm fluorescence, higher = more signal;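 also: fluorescence read at 667 nm with signal to noise per printed feature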
# [11] = ATP-based viability of Huh7 replicon cells – cell-based, CellTiter-Glo luminescence, basal, 48 h, cytotoxicity control for HCV replication inhibitor project, primary screen (AID 1143); details: higher = more signal, called active from +8 up or from −8 down;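 also: Huh7 hepatoma cells carrying a hepatitis C replication reporter with no stimulus; test concentration not given here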
# [12] = Pseudomonas biofilm growth suppression – PAO1 strain, BacTiter-Glo luminescence, LB-PBS, primary screen (AID 1144); details: P. aeruginosa PAO1 biofilm, 12 h, higher = more signal
# [13] = basal CRE-LacZ reporter activity in PC12 – cell-based, unstimulated, primary screen (AID 1145); details: no forskolin, luminescence, 4.5 h, higher = more signal, called active from +8 up or from −8 down
# [14] = forskolin-driven CRE-LacZ activity in PC12 – cell-based, CRE-LacZ reporter, forskolin-stimulated, primary screen (AID 1146); details: luminescence, 4.5 h, higher = more signal, called active from +8 up or from −8 down;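 also: PC12 cells with 6xCRE LacZ reporter stimulated by forskolin 10 µM; beta-galactosidase reporter signal reflecting CREB driven transcription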
# [15] = molecular target: Streptavidin (Streptomyces avidinii) (UniProt P22629); assay: compounds binding control protein streptavidin – biophysical, small-molecule microarray, 635/667 nm fluorescence, artefact control for SMM compound annotation, primary screen (AID 1147); details: higher = more signal;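 also: signal reflects streptavidin binding to arrayed compounds as a control protein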
# Streptavidin (Streptomyces avidinii), sequence (P22629 whole entry, looked up): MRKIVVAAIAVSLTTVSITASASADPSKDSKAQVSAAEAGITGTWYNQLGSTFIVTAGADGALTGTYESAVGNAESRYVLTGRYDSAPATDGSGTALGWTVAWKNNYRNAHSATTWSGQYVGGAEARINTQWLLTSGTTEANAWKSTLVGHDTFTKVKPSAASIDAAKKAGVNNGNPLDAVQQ
# [16] = probe aInhba binding on compound microarray – biochemical, small-molecule microarray, 635/667 nm fluorescence, primary screen (AID 1148); details: higher = more signal;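 also: score merges 667nm spot fluorescence with signal-to-noise for antibody binding to printed compounds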
# Torsin-1A (Homo sapiens) [17] = molecular target: Torsin-1A (Homo sapiens) (UniProt O14656); assay: TOR1A wild-type binding on microarray – cell lysate, small-molecule microarray, lysate, 635/667 nm, primary screen (AID 1149); details: COS7 hTOR1A-WT lysate, 635 nm fluorescence, higher = more signal
# Torsin-1A (Homo sapiens), sequence (O14656 whole entry, looked up): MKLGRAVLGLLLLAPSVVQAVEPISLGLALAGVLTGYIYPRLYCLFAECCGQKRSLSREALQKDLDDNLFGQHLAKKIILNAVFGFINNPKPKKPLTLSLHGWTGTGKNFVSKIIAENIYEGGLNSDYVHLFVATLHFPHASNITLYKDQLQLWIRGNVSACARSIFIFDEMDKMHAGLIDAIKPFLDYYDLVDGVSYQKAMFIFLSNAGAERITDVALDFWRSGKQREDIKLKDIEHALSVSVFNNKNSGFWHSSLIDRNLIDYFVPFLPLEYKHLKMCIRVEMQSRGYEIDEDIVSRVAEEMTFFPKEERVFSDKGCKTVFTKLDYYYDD
# Torsin-1A (Homo sapiens) [18] = molecular target: Torsin-1A (Homo sapiens) (UniProt O14656); assay: torsin A mutant lysate binding on microarrays – cell lysate, small-molecule microarray, COS7 lysate, 635/667 nm fluorescence, primary screen (AID 1150); details: COS7 hTOR1A mutant lysate, 635 nm fluorescence, higher = more signal;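 also: score pools 667 nm emission and signal to noise measuring lysate protein binding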
# [19] = system: Sonic hedgehog protein (Shh); assay: Sonic hedgehog microarray binding compounds – biochemical, small-molecule microarray, 635/667 nm fluorescence, primary screen (AID 1151); details: 635 nm fluorescence, higher = more signal;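 also: Shh protein binding to compounds spotted on small-molecule microarray slides; score combines spot fluorescence intensity with signal-to-noise across triplicate slides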
SMILES,composite z-score [1],composite z-score [2],composite z-score [3],composite z-score [4],composite z-score [5],composite z-score [6],z-score [7],composite z-score (Lefty1),composite z-score [8],z-score [9],composite z-score [10],z-score [11],z-score [12],z-score [13],z-score [14],composite z-score [15],composite z-score [16],composite z-score (Torsin-1A (Homo sapiens) [17]),composite z-score (Torsin-1A (Homo sapiens) [18]),composite z-score [19]
CC1=C[C@@]2(CO)C(=O)[C@]3(CO3)[C@@H]1[C@H]1[C@]2(C)C=C(CO)C(=O)[C@]12CO2,0.0455,-0.0634,0.206,-0.403,0.443,0.165,0.173,0.381,0.207,0.538 (inactive),0.129,-0.0354 (inactive),-0.108 (inactive),0.314 (inactive),1.51 (inactive),0.006,-0.103,0.145,0.171,0.265
CCOC(=O)C[C@H]1[C@H](OC(=O)c2cc3ccccc3oc2=O)[C@@H](NC(=O)c2ccc(-c3ccccc3)cc2)c2cc(OCCCO)ccc2N1C(=O)c1ccccc1,0.942,1.2,0.309,0.711,1.34,0.92,-1.24,1.16,0.997,0.207 (inactive),0.624,-2.84 (inactive),1.02 (inactive),5.66 (inactive),-0.818 (inactive),0.509,0.027,1.4,-0.0812,1.87
COc1ccc([Si](C)(C)[C@@H]2[C@@H](CCO)O[C@]3(C(=O)N(Cc4ccc(N5CCCCC5=O)cc4)c4ccccc43)[C@H]2C)cc1,2.21,1.14,-0.0284,0.842,1.07,1.1,1.74,0.572,0.916,-1.24 (inactive),0.123,-7.34 (inactive),-0.701 (inactive),8.03 (active),-1.2 (inactive),0.269,-0.0471,0.0458,0.342,1.72
C=C(/C(=C/C[C@H](OC(=O)c1ccncc1)c1ccc(CO)o1)c1cc(C(=O)OC)ccc1OC)C(C)C,2,1.02,-0.0585,0.448,1.07,1.21,-0.432,1.14,0.433,-1.32 (inactive),-0.0222,-0.398 (inactive),-0.742 (inactive),0.621 (inactive),0.953 (inactive),-0.328,0.16,1.3,1.81,1.36
NCCCCCCNC(=O)[C@@H]1C[C@@H]2C(=O)N[C@@H](CCCCN)C(=O)N2[C@@H]1c1cccc(OCCO)c1,1.24,1.12,1.21,-0.0787,0.877,0.485,0.81,1.4,0.641,0.507 (inactive),0.57,0.0957 (inactive),-0.537 (inactive),-0.26 (inactive),-0.119 (inactive),0.125,0.094,-0.324,1.2,1.5
COc1ccc(-c2nc(-c3ccccc3)c3c(c2C)CO[Si]3(C(C)C)C(C)C)cn1,-0.479,0.081,0.268,-0.579,0.16,0.639,-0.0772,0.402,0.0463,0.431 (inactive),0.0934,-0.483 (inactive),0.338 (inactive),-0.607 (inactive),0.315 (inactive),0.188,-0.0494,0.14,-0.129,0.848
CCCCN1CC=CC23O[C@@H]4/C=C\CCC(C)OC(=O)C4[C@H]2C(=O)N(C(CO)C(C)C)[C@@H]3C1=O (stereo not given in full),-0.0545,-0.205,-0.35,-0.188,0.508,0.149,-0.0444,0.774,-0.0541,0.323 (inactive),-0.0931,0.415 (inactive),0.524 (inactive),-0.895 (inactive),-0.651 (inactive),-0.271,-0.128,0.624,0.517,1.42
O=C(NCC(F)(F)F)[C@@H]1c2ccccc2C(=O)N(Cc2ccc(OC(F)(F)F)cc2)[C@H]1c1ccc(CO)cc1,0.191,-0.0826,0.518,-0.344,1.02,0.45,0.845,0.713,0.444,1.36 (inactive),0.119,-2.41 (inactive),-0.652 (inactive),0.531 (inactive),0.118 (inactive),-0.176,-0.0672,0.176,-0.0108,1.74
CCCCC(O)C1C=CC2C(=O)N(c3ccccc3)C(=O)C2N1Nc1ccc(C(C)C)cc1 (stereo not given),0.236,1.22,0.536,1.01,0.967,-0.138,-0.142,0.451,0.394,-1.46 (inactive),0.261,-0.714 (inactive),-0.905 (inactive),1.38 (inactive),0.232 (inactive),0.486,0.341,-0.149,0.214,-0.207
O=C1NC(=O)C2C1C=CC(C(O)c1c(F)cccc1Cl)N2Nc1ccc(Cl)cc1Cl (stereo not given),1.23,1.2,1.6,0.296,-0.0649,-0.891,-1.15,-0.507,1.31,0.231 (inactive),0.275,-1.37 (inactive),-0.159 (inactive),0.632 (inactive),-0.524 (inactive),1.23,0.414,0.465,1.27,-0.854
